Laboratory results from PubChem BioAssay (Tox21).
A number with no mark means an inactive call. Entries that show only a call come without a potency. Activity calls are given as the source filed them. Calls come from the whole dose curve; as a rule, active = well fitted curve in the direction sought with a large enough effect in the repeat runs; inconclusive = weak or mixed curves; inactive = flat fitted curve, though single readings scatter.

Assay: qHTS assay to test for compound auto fluorescence at 460 nm (blue) in HepG2 cell free culture (AID 720685)
Conditions: Cell-free culture medium, blue autofluorescence 405/460 nm; series mostly up to 91.3 µM
Description: U.S. Tox21 Program National Center for Advancing Translational Sciences [NCATS] NIH Chemical Genomics Center [NCGC] U.S. Environmental Protection Agency [EPA] National Institutes of Environmental Health Sciences [NIEHS] National Toxicology Program [NTP] U.S. Food and Drug Administration [FDA] Tox21 Assay Overview: Compound auto fluorescence often interferes with screening of the compound library against various biological targets and signaling pathways. Some of these compounds may have fluorophoric properties. Such properties may interfere with the assay outputs resulting in false positives and/or negatives. To decrease such complications and ensure the compound activities are relevant in terms of biological response, the Tox21 10K compound library was screened for auto fluorescence. From the fluorophores used as reporter signals in our screening assays, the auto fluorescence equivalencies of compounds against three fluorophores have been evaluated: Triamterene, Fluorescein and Rose Bengal sodium for blue, green and red fluorescence, respectively. The fluorescence intensities were measured using Excitation/Emission wavelengths at 405/460nm, 485/535nm and 540/590nm for blue, green and red labels, respectively. This assay includes the blue fluorescence data.
Tox21 Assay Protocol Summary: 5 uL of culture medium (MEM containing 10% FBS) per well was dispensed into black wall/clear bottom 1536-well plates using a Multidrop Combi Dispenser (ThermoFisher Scientific, Waltham, MA). After 23 nL compound or DMSO vehicle was transferred into assay plate by a pintool work station (Kalypsys, San Diego, CA), fluorescence intensities in the assay plates were measured by an Envision (PerkinElmer, Shelton, CT) plate reader using three labels for measuring blue, green and red fluorescence at […] 460, 535 and 590nm respectively.

Row | Structure (SMILES) | Potency | fluorescence, % of fluorescent control
1 | C1CCC(SSC2CCCCC2)CC1 | inactive | –
2 | CC1=Nc2ccccc2C1(C)C | inactive | –
3 | C[C@@H](O)[C@H](N)C(=O)O | inactive | –
4 | O=C(O)Cc1ccccc1Nc1c(Cl)cccc1Cl | inactive | –
5 | COC(=O)c1ccccc1OC | inactive | –
6 | CC(=O)OCC=C(C)C | inactive | –
7 | CC(C)CCOC(=O)/C=C/c1ccccc1 | inactive | –
8 | O=C1c2ccccc2C(=O)N1SC1CCCCC1 | inactive | –
9 | CC[N+](CC)(CC)CCOC(=O)C(C1CCCC1)C1CCCC1 | inactive | –
10 | O=C1C(c2[nH]c3ccc(S(=O)(=O)O)cc3c2O)=Nc2ccc(S(=O)(=O)O)cc21 | inactive | –
11 | C=CCCC(=O)/C=C/C1C(C)=CCCC1(C)C (stereo not given) | inactive | –
12 | c1cnccn1 | inactive | –
13 | CCCCOC(=O)CO | inactive | –
14 | O=c1c(O)c(-c2ccc(O)cc2O)oc2cc(O)cc(O)c12 | inactive | –
15 | O=C1OC2(c3ccc(O)cc3Oc3cc(O)ccc32)c2ccc(N=C=S)cc21 | inactive | –
16 | OCC(F)(F)F | inactive | –
17 | CC[N+](CC)(CC)CCOc1ccc(/C=C/c2ccccc2)cc1 | inactive | –
18 | COC(=O)c1ccccc1C | inactive | –
19 | C=CC(C)(CCC=C(C)C)OC=O (stereo not given) | inactive | –
20 | OC[C@@H](O)[C@@H](O)CO | inactive | –

Row | Structure (SMILES) | Potency | fluorescence, % of fluorescent control
21 | CCCCOC(=O)CC | inactive | –
22 | [Cu+] | inactive | –
23 | CCOC(=O)c1ccc(C2CCC(NC[C@H](O)COc3ccc(O)c(NS(C)(=O)=O)c3)CC2)cc1 (stereo not given in full) | inactive | –
24 | CCCCNS(=O)(=O)c1ccc(C)cc1 | inactive | –
25 | O=C(Nc1ccc2c(O)c(N=Nc3ccc(N=Nc4ccc(S(=O)(=O)O)cc4)cc3)c(S(=O)(=O)O)cc2c1)c1ccccc1 | inactive | –
26 | Nc1cc(Cl)c(O)c(Cl)c1 | inactive | –
27 | COC(=O)C1=C(C)NC(C)=C(C(=O)OCCN2CCN(C(c3ccccc3)c3ccccc3)CC2)C1c1cccc([N+](=O)[O-])c1 (stereo not given) | inactive | –
28 | CCN(CCN)c1cccc(C)c1 | inactive | –
29 | CCO[Si](OCC)(OCC)OCC | inactive | –
30 | Cc1cccc2cccnc12 | inactive | –
31 | CNC(=O)c1ccccc1Sc1ccc2c(/C=C/c3ccccn3)n[nH]c2c1 | inactive | –
32 | CC(C)(C)c1ccc(C(O)CCCN2CCC(C(O)(c3ccccc3)c3ccccc3)CC2)cc1 (stereo not given) | inactive | –
33 | NC(=S)NC(N)=S | inactive | –
34 | CCCC(=O)OC(C)(C)Cc1ccccc1 | inactive | –
35 | Cc1c(C)c2c(c(C)c1OC(=O)c1cccnc1)CC[C@@](C)(CCC[C@H](C)CCC[C@H](C)CCCC(C)C)O2 | inactive | –
36 | CCCCC(CC)CN1CN(CC(CC)CCCC)CC(C)(N)C1 (stereo not given) | – | -0.127% [at 18.6 µM]
37 | O=C(O)CCN(C1(C(=O)NO)CCCC1)S(=O)(=O)c1ccc(Oc2ccc(F)cc2)cc1 | inactive | –
38 | CCCCCCOC(=O)C(C)CC (stereo not given) | inactive | –
39 | CCc1ccc(Br)cc1 | inactive | –
40 | C/C=C/C=C/COC(=O)C(C)C | inactive | –
